Several values for one entry are separate records, joined by “and”; a condition that tells them apart may be missing. Identical values can stand only once. About 5,800 (36%) of roughly 16,000 compounds were called active. Not shown: some 23% with an inconclusive outcome. Calls follow the shape of the dose curve; as a rule, active = well fitted curve in the direction sought with a large enough effect; inconclusive = small, poorly fitted or top-dose-only effect, or effect the other way; inactive = no such curve, though single readings can be large or run the other way. This is one part of the list.
Target: Cytochrome P450 2C19 (Homo sapiens) (UniProt P33261)
Assay: Cytochrome panel assay with activity outcomes
Conditions: recombinant CYP, pro-luciferin dealkylation, luminescence, p450-cyp2c19; series mostly up to 57.1 µM; activity, negative = inhibition: at the top concentration
% is scaled to controls: 0 for no effect and ±100 for the full control effect.

Cytochrome P450 2C19 (Homo sapiens), sequence (P33261 whole entry, looked up): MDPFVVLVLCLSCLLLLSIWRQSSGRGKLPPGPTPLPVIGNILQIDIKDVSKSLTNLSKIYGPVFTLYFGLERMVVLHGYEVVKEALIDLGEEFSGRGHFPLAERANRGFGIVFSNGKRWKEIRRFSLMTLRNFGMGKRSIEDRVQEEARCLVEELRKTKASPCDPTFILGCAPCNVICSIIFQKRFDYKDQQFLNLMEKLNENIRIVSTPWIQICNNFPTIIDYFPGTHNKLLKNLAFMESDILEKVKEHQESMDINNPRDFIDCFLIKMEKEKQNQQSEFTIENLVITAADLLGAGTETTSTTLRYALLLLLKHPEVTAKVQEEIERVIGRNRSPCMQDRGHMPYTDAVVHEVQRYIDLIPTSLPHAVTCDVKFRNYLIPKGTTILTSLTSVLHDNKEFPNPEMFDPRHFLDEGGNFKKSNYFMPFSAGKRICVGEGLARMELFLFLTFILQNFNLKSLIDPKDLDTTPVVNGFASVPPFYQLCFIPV

Row | Structure (SMILES) | AC50 | activity, negative = inhibition
1 | C[C@@H](C(=O)Nc1ccc2ccccc2c1)[C@@H]1C[C@@]1(C)[C@@H](NC(=O)c1cnccn1)c1ccccc1 | – | -42.8% (inactive)
2 | COc1cc([C@H](O)C(=O)O)ccc1O | – | -11.8% (inactive)
3 | Cc1cc(NC(=O)COC(=O)c2ccc(S(=O)(=O)N3CCCc4ccccc43)cc2)no1 | 4.47 µM (active) | –
4 | O=C1CCC(c2ccccc2)=NN1c1nc2ccccc2s1 | – | 6.12% [at 11.4 µM] (inactive)
5 | Cc1nn(C)c(C)c1CNC(=O)c1cnn2c1NC(c1ccccc1)CC2C(F)(F)F (stereo unspecified) | – | -29.2% (inactive)
6 | O=C(Nc1ccc2c(c1)OCCO2)C1CCN(C(=O)c2ccccc2)CC1 | 22.4 µM (active) | –
7 | Cc1cc(=O)oc2cc(O)ccc12 | – | 37.5% [at 25.6 µM] (inactive)
8 | COc1ccc2[nH]cc(CCNc3cc(-c4cccc(C#N)c4)ncn3)c2c1 | 7.94 µM (active) | –
9 | O=C(NCCc1c[nH]c2ccccc12)[C@@H]1C[C@H]1[C@@H](NP(=O)(c1ccccc1)c1ccccc1)c1ccccc1 | 6.31 µM (active) | –
10 | NC(=O)CN1CCOCCOCCOCCOCCOCC1 | – | 33.6% (inactive)
11 | O=C(CSc1nc2ccccc2c(=O)n1NC(=O)Cc1ccccc1)NCc1ccccc1Cl | 0.794 µM (active) | –
12 | N#CCSc1nc2cc(C(=O)N3CCCC3)ccc2c(=O)n1Cc1ccccc1 | 11.2 µM (active) | –
13 | O=P(Cc1cc[n+]([O-])cc1)(c1ccccc1)c1ccccc1 | 15.8 µM (active) | –
14 | CC1CN(C(=O)c2cc3c(s2)CCC3)CC(C)O1 (stereo unspecified) | 14.1 µM (active) | –
15 | O=C(c1ccc(Oc2ccc(C(F)(F)F)cn2)cc1)N1CCN(c2ccccc2)CC1 | 10 µM (active) | –
16 | COc1ccc(OC(=O)c2ccncc2)cc1 | 1.41 µM (active) | –
17 | CCc1ccc(NC(=O)Cn2nc(C(F)(F)F)c3c2CCC3)cc1 | 7.94 µM (active) | –
18 | Cc1cccc(C)c1NC(=O)N1CCC(N2CCCCC2)CC1 | – | -15.4% (inactive)
19 | CC1=CC2=NC(=O)CC(C)(C(=O)N(CC(=O)NC(C)(C)C)Cc3cccs3)N2C=C1 (stereo unspecified) | – | -5.57% (inactive)

Row | Structure (SMILES) | AC50 | activity, negative = inhibition
20 | Cc1cc(C)cc(Oc2nn[nH]n2)c1 | – | -23% (inactive)
21 | O=C(Nc1ccn(Cc2ccccc2F)n1)c1ccc(COc2cc(Cl)ccc2Cl)o1 | 0.708 µM (active) | –
22 | O=C1c2ccccc2NC(c2ccc(F)cc2)N1Cc1ccco1 (stereo unspecified) | 3.55 µM (active) | –
23 | FC(F)(F)c1nnc2c(Sc3ccc(Cl)cc3)nc3ccccc3n12 | – | -25.8% (inactive)
24 | CN1CCN(CCCN2c3ccccc3Sc3ccc(S(=O)(=O)N(C)C)cc32)CC1 | – | 2.33% [at 25.6 µM] (inactive)
25 | O=C1C=CC(=Nc2cccc3c(N=C4C=CC(=O)O4)cccc23)O1 | – | -74.7% [at 11.4 µM] (inactive)
26 | Cc1ccc(S(=O)(=O)NCC2CCC(C(=O)O)CC2)cc1 (stereo unspecified) | – | -27.4% (inactive)
27 | COc1cccc(-c2csc(N3CCN(C(=S)Nc4ccccc4)CC3)n2)c1 | 1.78 µM (active) | –
28 | Cc1cc(C)c(S(=O)(=O)NNC(=O)C2CCN(Cc3ccccc3)CC2)c(C)c1 | – | -18.9% (inactive)
29 | Cc1c(C)c(C)c(CC2(C)CSC2)c(CC2(C)CSC2)c1C | – | 35.5% [at 11.4 µM] (inactive)
30 | CS(=O)(=O)N1CCC2(CCCN(C(=O)Nc3cccc(C#N)c3)C2)CC1 | – | -5.89% (inactive)
31 | Cn1c(=O)n2n(c1=O)[C@H]1[C@H](O)[C@H]3O[C@@H]3/C(=N/OCc3ccccc3)[C@@H]1CC2 | – | 50.3% [at 11.4 µM] (inactive)
32 | CCOC(=O)c1sc(NC(=O)CSc2nc(C)cc(C)c2C#N)c(C#N)c1C | 5.62 µM (active) | –
33 | O=S(=O)(O)c1ccc2c(N=Nc3cccc4ccccc34)c(O)c(S(=O)(=O)O)cc2c1 | – | 13.7% [at 11.4 µM] (inactive)
34 | O=S(=O)(CC(O)COc1ccccc1Cl)c1ccccc1 (stereo unspecified) | 7.08 µM (active) | –
35 | Fc1ccc(Cn2c(SCc3ccc(F)c(C(F)(F)F)c3)nnc2C(F)(F)F)cc1 | 2.82 µM (active) | –
36 | CCOC(=O)c1c(NC(=O)CSc2nnc(C)s2)sc2c1CCCCC2 | 2.24 µM (active) | –
37 | CS(=O)(=O)Nc1cccc(-c2cncnc2Nc2ccc(F)cc2)c1 | – | -34.9% (inactive)
38 | O=S(=O)(c1ccccc1)N1CCC2(CCCN(c3cccc(-c4ccccc4)c3)C2)CC1 | – | -6.1% (inactive)

Row | Structure (SMILES) | AC50 | activity, negative = inhibition
39 | C/C(CCC(=O)OC[C@@H]1O[C@H](C#Cc2ccccc2)C=C[C@@H]1Oc1ccc(C)cc1)=N/O[C@@H](C)CN1CCCc2nc(C)c(C)cc21 | 3.16 µM (active) | –
40 | COCCn1c(=O)c(-c2cn(C)c3ccccc23)nc2cnc(N3CCNCC3)nc21 | – | -24.4% (inactive)
41 | CS(=O)(=O)N1CC(C(=O)NC2CC2)Oc2ccc(Cl)cc21 (stereo unspecified) | 7.08 µM (active) | –
42 | NC(N)=N/N=C(\c1ccc(Cl)cc1)C1CC1 | – | -27.1% [at 11.4 µM] (inactive)
43 | COc1ccc(N2CCN(S(=O)(=O)c3ccc4c(c3)CCCC4)CC2)c([N+](=O)[O-])c1 | 2 µM (active) | –
44 | Cc1ccc(=O)n(-c2ccccc2)c1 | – | -31.4% (inactive)
45 | CN1CCN(c2ncc3ncc(=O)n(C[C@H]4CCCO4)c3n2)CC1 | – | -0.787% (inactive)
46 | NC(N)=NC(N)=Nc1ccc(S(=O)(=O)O)cc1 | – | 10.1% [at 11.4 µM] (inactive)
47 | CC(C)(C)NC(=O)COC(=O)c1cncc(Br)c1 | 22.4 µM (active) | –
48 | CC(=O)[C@H]([C@@H](c1ccccc1)N1CCOCC1)N1CCOCC1 | – | 7.37% [at 11.4 µM] (inactive)
49 | Cn1cc(-c2nc3cnc(N4CCOCC4)nc3n(CCC#N)c2=O)c2ccccc21 | – | -40.9% (inactive)
50 | CC(C)(C)c1ccc(NS(=O)(=O)c2ccc(N)cc2)cc1 | 0.398 µM (active) | –
51 | Cn1ncc(Cl)c1C(=O)Nc1cccnc1 | – | -28.6% (inactive)
52 | CCOC(=O)CC(Nc1nc(N2CCOCC2)nc(N2CCOCC2)n1)c1ccccc1Cl (stereo unspecified) | 3.16 µM (active) | –
53 | Cc1cccc(NC(=O)CSc2nnc(-c3ccco3)c(-c3ccco3)n2)c1C | 2.24 µM (active) | –
54 | COC(=O)C1CSC(C(=O)OC)N1C(=O)Nc1c(C)cccc1C (stereo unspecified) | 7.94 µM (active) | –
55 | c1ccc(SCCc2ccncc2)cc1 | 447 nM (active) and 794 nM (active) | –
56 | O=c1oc2cc(N=Cc3ccc4c(c3)OCO4)ccc2c2ccccc12 | – | -3.38% [at 11.4 µM] (inactive)

Source: PubChem BioAssay AID1851 (National Center for Advancing Translational Sciences (NCATS), 2009)
